SMN2 splice enh: SMN2 splice variant enhancement. HEK293 SMN2-luciferase splicing reporter, luminescence, 30-36 h. Potency, µM (titrated, usually from 46.1 µM), for the others: at the top dose activity change, positive = activation, hits mostly activators. 2.8% of 210,000 active. AID 1458; note: % of control where 0% means no effect; nearly all actives have a fitted effect of over 55% in size
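HEK293 cells carry an SMN2 minigene-luciferase reporter in which exon 7 inclusion puts luciferase in frame. Cells were seeded at 2000 cells/well, attached for 10-12 hours, then exposed to compounds for 30-36 hours at 37C before ONE-Glo luminescence.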
NPC1 promoter act: NPC1 promoter activation; Potency, µM (doses to about 9.22 µM), for the others: top-dose activation, most hits filed as activators; 2.4% of 320,000 active; Huh7 NPC1 promoter luciferase reporter, 24 h; note: % of control where 0% means no effect; nearly all actives have a fitted effect of over 60% in size
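Huh7 reporter cells (NPC1 promoter driving luciferase) are dosed with compound for 24 h at 37 °C, 5% CO2; luciferase detection reagent is then added and luminescence measured after 10 min at ambient temperature.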
Rab9 promoter act: activators of Rab9 promoter; Huh7 Rab9 promoter-luciferase reporter, luminescence, 24 h; Potency, µM (titrated, usually from 9.22 µM), without a hit: top-dose activation, negative = inhibition, usual class: activators; 2.8% of 320,000 active; AID 485297; note: % of control where 0% means no effect; nearly all actives have a fitted effect of over 60% in size
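Luminescence from Amplite-detected luciferase (10 minutes, ambient) reports Rab9 promoter activation. Before that, stable Rab9-luciferase Huh7 cells (1500/well, reduced-serum OP-MEM I plus 10% FBS) were exposed to compound for 24 hours at 37C.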
FLuc modulator: counter-screen for miR-21 project: firefly luciferase inhibitors or activators; purified FLuc, Km substrates, luminescence inhibition; P08659; Potency, µM (series often up to 57.5 µM), for inactives: at the highest dose activity change, negative = inhibition, most hits filed as inhibitors; 6.9% of 360,000 active;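 note: plate controls were vehicle for no effect and reference inhibitor for full effect; nearly all actives have a fitted effect of over 55% in size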
Target sequence (P08659 whole entry, looked up): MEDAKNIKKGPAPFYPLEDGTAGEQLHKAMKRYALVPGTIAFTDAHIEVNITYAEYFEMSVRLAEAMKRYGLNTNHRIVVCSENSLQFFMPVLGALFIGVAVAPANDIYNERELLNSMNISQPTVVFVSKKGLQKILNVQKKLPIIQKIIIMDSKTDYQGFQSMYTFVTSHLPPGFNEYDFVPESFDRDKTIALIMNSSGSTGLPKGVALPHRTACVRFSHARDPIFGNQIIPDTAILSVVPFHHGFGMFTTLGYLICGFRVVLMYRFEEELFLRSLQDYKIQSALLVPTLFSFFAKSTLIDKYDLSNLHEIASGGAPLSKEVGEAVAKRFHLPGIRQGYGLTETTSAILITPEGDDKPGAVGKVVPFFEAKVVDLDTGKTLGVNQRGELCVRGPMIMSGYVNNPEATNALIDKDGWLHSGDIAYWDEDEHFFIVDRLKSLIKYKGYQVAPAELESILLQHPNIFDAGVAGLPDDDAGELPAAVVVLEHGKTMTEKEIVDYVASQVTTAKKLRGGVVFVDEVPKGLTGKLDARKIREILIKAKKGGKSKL
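Purified P. pyralis luciferase, 10 nM final, with Km-level 10 uM D-luciferin and 10 uM ATP in 50 mM Tris acetate pH 7.5, 10 mM Mg acetate, 0.01% Tween-20, 0.05% BSA; 6-point qHTS titration about 60 µM downward; luminescence read.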
KinaseGlo FLuc: Kinase-Glo luciferase inhibition (counter-screen); Q27757; Kinase-Glo luciferase, ATP luminescence, 8 min; Potency, µM (doses to about 38.3 µM), for inactives: at the highest dose activity change, negative = inhibition, most hits filed as inhibitors; 0.28% of 200,000 active; note: % is set by controls: 0 for no effect and ±100 for the full control effect; nearly all actives have a fitted effect of over 60% in size
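Compound is pinned into ATP-containing buffer (10 uM ATP, imidazole pH 7.2, 7 mM MgCl2). Kinase-Glo luciferase reagent is then added. Light output is recorded following an 8-min room-temperature incubation.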
* marks the source's active call; other numbers are inactive results; ? = inconclusive; . = no result given. Sampled rows, rich in hits. Any-hit rate of the full collection: about 7.3%. Calls come from the whole dose curve; as a rule, active = well fitted curve in the direction sought with a large enough effect; inconclusive = small, poorly fitted or top-dose-only effect, or another doubt; inactive = no such curve, though single readings can be large; an effect the other way counts as inactive or inconclusive. Potency is the fitted concentration of half-maximal effect.

SMILES | SMN2 splice enh | NPC1 promoter act | Rab9 promoter act | FLuc modulator | KinaseGlo FLuc
COc1cc(NC(=O)c2ccc(-c3nc(CSc4ccccc4)c(C)o3)cc2)cc(OC)c1 | . | . | . | -12% | .
COc1cccc(NS(=O)(=O)c2ccc3[nH]cc(C(=O)NC4CCCCC4)c(=O)c3c2)c1 | -67% | . | . | ? | .
CCOc1ccccc1C(=O)Nc1ccc2nc3n(c(=O)c2c1)CCCCC3 | . | -7% | 5% | 15µM* | .
Cc1cc(C(=O)Nc2ccc(N3CCCC3)c(Cl)c2)ccc1[N+](=O)[O-] | ? | 20% | 24% | ? | -4%
COc1cc(NC(=O)CN2C(=O)CCc3cc(Br)ccc32)cc(OC)c1OC | . | . | . | -7% | .
Cc1cc2nc(-c3ccc(NC(=O)C(C)C)cc3)oc2cc1C | 2.8µM* | 0.45µM* | 0.63µM* | 0.85µM* | 4%
O=C(COC(=O)c1ccc(-c2nnc(-c3ccccc3)o2)cc1)c1ccccc1 | 2.8µM* | 0.56µM* | 0.56µM* | 4% | 2%
Cc1ccc(OCCn2c(-c3ccc(Br)cc3)nc3ccccc3c2=O)cc1C | -1% | . | . | -13% | .
COc1ccc2c(c1OC)C(=O)OC2 | 22% | -5% | 0% | -3% | 4%
COc1ccc(OCC(=O)N/N=C/c2ccc(N(C)C)cc2)cc1 | 13% | 0% | 3% | 13µM* | -3%
CCC(C)c1ccc(NC(=O)c2[nH]c(C)c(C(C)=O)c2C)cc1 (centres undefined) | . | 25% | 15% | 19µM* | .
O=C(Nc1cccc(C(=O)O)c1)Nc1ccccc1Cl | 13µM* | 0.5µM* | 0.1µM* | 0.21µM* | -9%
CCOC(=O)c1c(C)[nH]c(NC(=O)NNC(=O)c2ccccc2Cl)c1C | . | 1% | -3% | . | .
O=c1c2ccccc2nc(COc2ccccc2)n1/N=C/c1c[nH]c2ccccc12 | 0% | -1% | 1% | -4% | 1%
CCOc1cccc2c1OC(c1cc(OC)c(OC)c(OC)c1)N1N=C(c3ccc(C)o3)CC21 (centres undefined) | ? | 21% | 25% | 3µM* | 1%
Cn1cccc1C(=O)OCC(=O)Nc1ccc2c(c1)CCC2 | 20% | ? | ? | ? | 15%
CCN(CC)c1ccc2cc(-c3nc(-c4cccs4)no3)c(=O)oc2c1 | . | . | . | 3.8µM* | .
O=C(CCCOc1ccccc1)Nc1ccc2c(c1)OCCO2 | . | 1% | 3% | 12µM* | -3%
COc1ccc(N2CCN(Cc3nc4c(c(=O)[nH]c(=O)n4C)n3Cc3ccccc3F)CC2)cc1 | -9% | . | . | 5% | .
COc1ccc(C(C)NC(=O)CN(c2cc(OC)ccc2OC)S(=O)(=O)c2ccccc2)cc1 (centres undefined) | -5% | . | . | 1% | .
COc1ccc(-c2c(C)nn3c4c(cnc23)C(=O)CC(c2ccc(C)cc2)C4)cc1 (centres undefined) | 4% | . | . | -5% | .
Fc1ccc(CSc2nnc(-c3ccncc3)o2)cc1 | -30% | 14% | 2% | -2% | 1%
O=C(N/N=C/c1ccc[nH]1)c1ccccc1O | . | 23% | ? | 9.5µM* | -10%
COc1ccccc1C(=O)Nc1ccncc1 | . | -1% | -4% | 6% | .
Cc1ccc(OCCCN2C(=O)C(=O)c3cccc(C)c32)cc1 | -22% | 1% | 7% | 24µM* | -1%
SMILES | SMN2 splice enh | NPC1 promoter act | Rab9 promoter act | FLuc modulator | KinaseGlo FLuc
CCc1ccc(C(=O)Nc2ccc3nc(C)ccc3c2)cc1 | . | 3.5µM* | 2.8µM* | 5.4µM* | .
Cn1c(N/N=C/c2cc3ccccc3nc2Cl)nc2ccccc21 | 2.2µM* | 1µM* | 0.45µM* | 0.027µM* | 6.3µM*
O=C(Cc1ccccc1)N/N=C/c1cc2c(cc1Cl)OCO2 | -18% | 6% | 1% | ? | 2%
Cc1ccc(-c2cc(C(=O)NCc3ccco3)c3ccccc3n2)s1 | -14% | 1% | 5% | 12µM* | -2%
O=c1c2ccccc2nnn1COc1ccc(F)cc1Cl | ? | ? | 2.5µM* | ? | -5%
COc1ccc(-c2cc(C(F)(F)F)nc(SCC(=O)Nc3ccc(O)cc3)n2)cc1OC | -7% | . | . | 3% | .
C(=N\NCc1ccccc1)/c1ccc2nccnc2c1 | . | 3.5µM* | 2.5µM* | 12µM* | .
Cc1c(C(=O)N2CCC(C)CC2)c(S(=O)(=O)NCc2ccccc2)c(C)n1C | . | . | . | -2% | .
CCc1ccc(N2C(=O)CS(=O)(=O)C23C(=O)N(Cc2ccccc2F)c2ccccc23)cc1 (centres undefined) | . | . | . | 3% | .
Cc1ccc(C(=O)CNc2ccc(C)cc2C)cc1 | . | -2% | 2% | 13µM* | .

Compound activity (PubChem)
